Measured values reported in the supplement of paper PMC12645437, “Orthogonal IMiD-Degron Pairs Induce Selective Protein Degradation in Cells” (ACS Chemical Biology, 2025).
Whole data set: some 8,300 sequences, median “log2 fold change of degron read counts, EGFP-low vs EGFP+ sorted cells (limma voom), compound-induced degradation” near -1.1, cut for the highest 2% near 3.2. Only a selection was taken, and the highest values are over-represented in it overall.

Target: T1, CRBN, Q96SW2
T1 chain: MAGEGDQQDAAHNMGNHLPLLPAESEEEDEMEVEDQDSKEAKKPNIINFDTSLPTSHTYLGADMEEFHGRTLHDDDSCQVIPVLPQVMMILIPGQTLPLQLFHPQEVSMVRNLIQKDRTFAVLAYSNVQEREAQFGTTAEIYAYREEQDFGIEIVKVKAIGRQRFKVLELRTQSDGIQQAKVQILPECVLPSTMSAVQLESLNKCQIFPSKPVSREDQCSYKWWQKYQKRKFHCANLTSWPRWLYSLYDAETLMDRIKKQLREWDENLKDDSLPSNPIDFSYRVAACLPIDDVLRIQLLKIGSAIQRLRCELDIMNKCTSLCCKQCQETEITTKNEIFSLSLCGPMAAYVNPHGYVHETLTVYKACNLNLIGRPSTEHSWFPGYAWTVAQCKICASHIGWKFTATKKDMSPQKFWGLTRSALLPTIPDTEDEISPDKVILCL
Test: log2 fold change of degron read counts, EGFP-low vs EGFP+ sorted cells (limma voom), compound-induced degradation; higher = more compound-induced degradation of the degron-EGFP fusion; degrons are variants of IKZF1/3 zinc finger 2; compound dose not given here
Settings: Jurkat, 18 h

[1] = compound: compound 19 (5-tert-butyl-thalidomide)
[2] = compound: compound 22 (5-morpholino-thalidomide)
[3] = compound: compound 33 (diphenyl IMiD analogue)
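Also: pooled lentiviral library of zinc finger degron-EGFP fusions in mCherry-positive Jurkat cells, FACS-sorted after compound exposure, with degron abundance counted by next-generation sequencing.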

B1: 46F_47T_49P_50Q_52G_53A_54W_55F_67L_, Q9UKT9 (peptide)
chain: FTCPQCGAWFTQKGNLLRHIKL
log2 fold change of degron read counts [1]: -1.97
log2 fold change of degron read counts [2]: -1.41
log2 fold change of degron read counts [3]: 0.47
log2 fold change of degron read counts (compound: thalidomide): -0.222

B2: 46F_47H_49P_50I_52G_53H_54T_55F_67L_, Q9UKT9 (peptide)
chain: FHCPICGHTFTQKGNLLRHIKL
log2 fold change of degron read counts [1]: -2.42
log2 fold change of degron read counts [2]: -2.36
log2 fold change of degron read counts [3]: -1.31
log2 fold change of degron read counts (compound: thalidomide): -1.65

B3: 46F_47Q_49N_50Q_52G_53H_54K_55F_67L_, Q9UKT9 (peptide)
chain: FQCNQCGHKFTQKGNLLRHIKL
log2 fold change of degron read counts [1]: -3.13
log2 fold change of degron read counts [2]: -3.72
log2 fold change of degron read counts [3]: -2.89
log2 fold change of degron read counts (compound: thalidomide): -2.56

B4: 46F_47I_49E_50I_52G_53R_54S_55F_67L_, Q9UKT9 (peptide)
chain: FICEICGRSFTQKGNLLRHIKL
log2 fold change of degron read counts [1]: -2.87
log2 fold change of degron read counts [2]: -2.13
log2 fold change of degron read counts [3]: -1.31
log2 fold change of degron read counts (compound: thalidomide): -0.772

B5: 46F_47Y_49E_50I_52G_53R_54Y_55F_67L_, Q9UKT9 (peptide)
chain: FYCEICGRYFTQKGNLLRHIKL
log2 fold change of degron read counts [1]: 1.09
log2 fold change of degron read counts [2]: 0.388
log2 fold change of degron read counts [3]: -0.525
log2 fold change of degron read counts (compound: thalidomide): -1.2

B6: 46F_47K_49N_50I_52G_53A_54C_55F_67L_, Q9UKT9 (peptide)
chain: FKCNICGACFTQKGNLLRHIKL
log2 fold change of degron read counts [1]: -1.31
log2 fold change of degron read counts [2]: -2.26
log2 fold change of degron read counts [3]: -2.53
log2 fold change of degron read counts (compound: thalidomide): -1.43

B7: 46F_47W_49N_50I_52G_53A_54C_55F_67L_, Q9UKT9 (peptide)
chain: FWCNICGACFTQKGNLLRHIKL
log2 fold change of degron read counts [1]: 2.95
log2 fold change of degron read counts [2]: 3.36
log2 fold change of degron read counts [3]: 1.98
log2 fold change of degron read counts (compound: thalidomide): 0.445

B8: 46F_47R_49N_50I_52G_53A_54C_55F_67L_, Q9UKT9 (peptide)
chain: FRCNICGACFTQKGNLLRHIKL
log2 fold change of degron read counts [1]: -1.25
log2 fold change of degron read counts [2]: -0.613
log2 fold change of degron read counts [3]: 0.532
log2 fold change of degron read counts (compound: thalidomide): 0.406

B9: 46F_47Q_49N_50I_52G_53A_54C_55F_67L_, Q9UKT9 (peptide)
chain: FQCNICGACFTQKGNLLRHIKL
log2 fold change of degron read counts [1]: -0.735
log2 fold change of degron read counts [2]: 1.82
log2 fold change of degron read counts [3]: 1.65
log2 fold change of degron read counts (compound: thalidomide): 3.38

B10: 46F_47S_49N_50I_52G_53A_54C_55F_67L_, Q9UKT9 (peptide)
chain: FSCNICGACFTQKGNLLRHIKL
log2 fold change of degron read counts [1]: 0.632
log2 fold change of degron read counts [2]: 1.69
log2 fold change of degron read counts [3]: 2.11
log2 fold change of degron read counts (compound: thalidomide): 1.06

B11: 46F_47Y_49N_50I_52G_53A_54C_55F_67L_, Q9UKT9 (peptide)
chain: FYCNICGACFTQKGNLLRHIKL
log2 fold change of degron read counts [1]: 2.86
log2 fold change of degron read counts [2]: 3.15
log2 fold change of degron read counts [3]: 1.94
log2 fold change of degron read counts (compound: thalidomide): 0.278

B12: 46F_47V_49D_50Q_52G_53A_54F_55F_67L_, Q9UKT9 (peptide)
chain: FVCDQCGAFFTQKGNLLRHIKL
log2 fold change of degron read counts [1]: -2.6
log2 fold change of degron read counts [2]: -2.32
log2 fold change of degron read counts [3]: -2.12
log2 fold change of degron read counts (compound: thalidomide): -2.19

B13: 46F_47F_49S_50V_52G_53H_54P_55F_67L_, Q9UKT9 (peptide)
chain: FFCSVCGHPFTQKGNLLRHIKL
log2 fold change of degron read counts [1]: -0.493
log2 fold change of degron read counts [2]: -1.26
log2 fold change of degron read counts [3]: -1.56
log2 fold change of degron read counts (compound: thalidomide): -1.25

B14: 46F_47V_49P_50V_52G_53A_54H_55F_67L_, Q9UKT9 (peptide)
chain: FVCPVCGAHFTQKGNLLRHIKL
log2 fold change of degron read counts [1]: -0.62
log2 fold change of degron read counts [2]: 1.87
log2 fold change of degron read counts [3]: 1.15
log2 fold change of degron read counts (compound: thalidomide): 2.07

B15: 46F_47R_49P_50V_52G_53A_54H_55F_67L_, Q9UKT9 (peptide)
chain: FRCPVCGAHFTQKGNLLRHIKL
log2 fold change of degron read counts [1]: -0.862
log2 fold change of degron read counts [2]: -0.227
log2 fold change of degron read counts [3]: 0.973
log2 fold change of degron read counts (compound: thalidomide): 0.478

B16: 46F_47A_49P_50V_52G_53A_54H_55F_67L_, Q9UKT9 (peptide)
chain: FACPVCGAHFTQKGNLLRHIKL
log2 fold change of degron read counts [1]: 2.93
log2 fold change of degron read counts [2]: 1.05
log2 fold change of degron read counts [3]: 0.871
log2 fold change of degron read counts (compound: thalidomide): 0.221

B17: 46F_47G_49P_50V_52G_53A_54H_55F_67L_, Q9UKT9 (peptide)
chain: FGCPVCGAHFTQKGNLLRHIKL
log2 fold change of degron read counts [1]: 2.85
log2 fold change of degron read counts [2]: 0.903
log2 fold change of degron read counts [3]: 1.38
log2 fold change of degron read counts (compound: thalidomide): 0.174

B18: 46F_47W_49P_50V_52G_53A_54H_55F_67L_, Q9UKT9 (peptide)
chain: FWCPVCGAHFTQKGNLLRHIKL
log2 fold change of degron read counts [1]: 2.57
log2 fold change of degron read counts [2]: 3.79
log2 fold change of degron read counts [3]: 1.99
log2 fold change of degron read counts (compound: thalidomide): 0.84

B19: 46F_47D_49P_50V_52G_53A_54H_55F_67L_, Q9UKT9 (peptide)
chain: FDCPVCGAHFTQKGNLLRHIKL
log2 fold change of degron read counts [1]: 2.9
log2 fold change of degron read counts [2]: 1.04
log2 fold change of degron read counts [3]: 0.819
log2 fold change of degron read counts (compound: thalidomide): 1.19

B20: 46F_47Q_49P_50V_52G_53A_54H_55F_67L_, Q9UKT9 (peptide)
chain: FQCPVCGAHFTQKGNLLRHIKL
log2 fold change of degron read counts [1]: -0.252
log2 fold change of degron read counts [2]: 1.64
log2 fold change of degron read counts [3]: 1.32
log2 fold change of degron read counts (compound: thalidomide): 3.27

B21: 46F_47M_49P_50V_52G_53A_54H_55F_67L_, Q9UKT9 (peptide)
chain: FMCPVCGAHFTQKGNLLRHIKL
log2 fold change of degron read counts [1]: -0.687
log2 fold change of degron read counts [2]: 0.177
log2 fold change of degron read counts [3]: 2.13
log2 fold change of degron read counts (compound: thalidomide): 0.77

B22: 46F_47Y_49P_50V_52G_53A_54H_55F_67L_, Q9UKT9 (peptide)
chain: FYCPVCGAHFTQKGNLLRHIKL
log2 fold change of degron read counts [1]: 2.89
log2 fold change of degron read counts [2]: 3.48
log2 fold change of degron read counts [3]: 2.31
log2 fold change of degron read counts (compound: thalidomide): 0.928

B23: 46L_47A_49E_50I_52G_53F_54L_55C_67L_, Q9UKT9 (peptide)
chain: LACEICGFLCTQKGNLLRHIKL
log2 fold change of degron read counts [1]: 0.343
log2 fold change of degron read counts [2]: -0.688
log2 fold change of degron read counts [3]: -1.12
log2 fold change of degron read counts (compound: thalidomide): -0.901

B24: 46F_47G_49D_50I_52G_53A_54F_55F_67L_, Q9UKT9 (peptide)
chain: FGCDICGAFFTQKGNLLRHIKL
log2 fold change of degron read counts [1]: 0.984
log2 fold change of degron read counts [2]: -0.922
log2 fold change of degron read counts [3]: 1.74
log2 fold change of degron read counts (compound: thalidomide): -1.18

B25: 46F_47E_49P_50I_52G_53H_54K_55F_67L_, Q9UKT9 (peptide)
chain: FECPICGHKFTQKGNLLRHIKL
log2 fold change of degron read counts [1]: -3.48
log2 fold change of degron read counts [2]: -2.51
log2 fold change of degron read counts [3]: -2.67
log2 fold change of degron read counts (compound: thalidomide): -1.19

B26: 46F_47D_49E_50I_52G_53R_54L_55F_67L_, Q9UKT9 (peptide)
chain: FDCEICGRLFTQKGNLLRHIKL
log2 fold change of degron read counts [1]: -2.24
log2 fold change of degron read counts [2]: -1.71
log2 fold change of degron read counts [3]: -0.0163
log2 fold change of degron read counts (compound: thalidomide): -0.815

B27: 46F_47W_49D_50I_52G_53A_54T_55F_67L_, Q9UKT9 (peptide)
chain: FWCDICGATFTQKGNLLRHIKL
log2 fold change of degron read counts [1]: 2.74
log2 fold change of degron read counts [2]: 3.05
log2 fold change of degron read counts [3]: 0.604
log2 fold change of degron read counts (compound: thalidomide): -1.08

B28: 46F_47G_49E_50I_52G_53R_54E_55F_67L_, Q9UKT9 (peptide)
chain: FGCEICGREFTQKGNLLRHIKL
log2 fold change of degron read counts [1]: -2.14
log2 fold change of degron read counts [2]: -2.75
log2 fold change of degron read counts [3]: -2.14
log2 fold change of degron read counts (compound: thalidomide): -2.84
